Columns and labels:
Test in all cases: PBM binding z-score (relative to random genomic background probes); higher = stronger binding; sequences stand for … in GC…GCGATTGACAGCGTAGAATGAAGG
[1] = system: FXR:RXRa (NR concentration 270 nM, RXRa partner concentration 90 nM)
Outline: (§1)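 Probes were double-stranded and carried 34-nt variable regions with direct-repeat seeds, single-nucleotide variants, half-site ablations and random human genomic background sequences, printed on custom Agilent 4×180K protein-binding microarrays. Arrays were incubated 1 h with ligand-free nuclear receptor dimers in PBS pH 7.4, 2% milk, 0.02% Triton X-100, 1 mM DTT, 0.2 mg/mL BSA and 0.4 mg/ml salmon testes DNA. Antibodies against each partner (one per run) detected binding, and scanned fluorescence was regression-normalized. Binding z-scores use the random background probes as reference.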

[2] = system: LXRa:RXRa (NR concentration 270 nM, RXRa partner concentration 90 nM)
Outline: as §1

[3] = system: LXRa homodimer (NR concentration 270 nM)
Outline: as §1

[4] = system: LXRb:RXRa (NR concentration 270 nM, RXRa partner concentration 90 nM)
Outline: as §1

[5] = system: LXRb homodimer (NR concentration 270 nM)
Outline: as §1

[6] = system: PPARa:RXRa (NR concentration 270 nM, RXRa partner concentration 90 nM)
Outline: as §1

[7] = system: PPARg:RXRa (NR concentration 180 nM, RXRa partner concentration 90 nM)
Outline: as §1

[8] = system: PPARg:RXRa 270nM:90nM, anti-RXR (NR concentration 270 nM, RXRa partner concentration 90 nM)
Outline: as §1

[9] = system: PPARg:RXRa 30nM:10nM, anti-RXR (NR concentration 30 nM, RXRa partner concentration 10 nM)
Outline: as §1

[10] = system: PPARg:RXRa 90nM:30nM, anti-RXR (NR concentration 90 nM, RXRa partner concentration 30 nM)
Outline: as §1

[11] = system: PPARg:RXRa DBDmut IVT, anti-RXR (DBD mutation: RXRa K156A/R161A, NR concentration 270 nM, RXRa partner concentration 90 nM)
Outline: as §1

[12] = system: PPARg:RXRa IVT, anti-PPARg (NR concentration 270 nM, RXRa partner concentration 90 nM)
Outline: as §1

[13] = system: PPARg DBDmut:RXRa IVT, anti-PPARg (DBD mutation: PPARg1 K132A/R137A, NR concentration 270 nM, RXRa partner concentration 90 nM)
Outline: as §1

[14] = system: PPARg DBDmut IVT, anti-PPARg (DBD mutation: PPARg1 K132A/R137A, NR concentration 270 nM)
Outline: as §1

[15] = system: PPARg homodimer (NR concentration 180 nM)
Outline: as §1

[16] = system: PXR:RXRa (NR concentration 270 nM, RXRa partner concentration 90 nM)
Outline: as §1

[17] = system: PXR homodimer (NR concentration 270 nM)
Outline: as §1

[18] = system: RARa:RXR (NR concentration 270 nM, RXRa partner concentration 90 nM)
Outline: as §1

[19] = system: RARa homodimer (NR concentration 270 nM)
Outline: as §1

[20] = system: RARb:RXRa (NR concentration 270 nM, RXRa partner concentration 90 nM)
Outline: as §1

Sequence | PBM binding z-score [1] | PBM binding z-score [2] | PBM binding z-score [3] | PBM binding z-score [4] | PBM binding z-score [5] | PBM binding z-score [6] | PBM binding z-score [7] | PBM binding z-score [8] | PBM binding z-score [9] | PBM binding z-score [10] | PBM binding z-score [11] | PBM binding z-score [12] | PBM binding z-score [13] | PBM binding z-score [14] | PBM binding z-score [15] | PBM binding z-score [16] | PBM binding z-score [17] | PBM binding z-score [18] | PBM binding z-score [19] | PBM binding z-score [20]
TCATATAGGTAAAGGTGAAGGTCGAACGATATGA | 1.28 | 1.29 | -0.098 | 1.57 | 0.0286 | 3.41 | 4.01 | 4.29 | 4.42 | 4.54 | 4.25 | 4.21 | 1.49 | 1.44 | 1.37 | 1.57 | 0.53 | 2 | 0.708 | 2.45
CCTGCTAGGTTATGGTCAGCTAATCTACAGTATG | -0.0301 | -0.0994 | -0.554 | -0.211 | -0.277 | -0.0739 | -0.279 | -0.092 | -0.295 | -0.423 | 1.28 | 0.468 | -0.113 | 0.438 | -0.1 | -0.197 | -0.354 | -0.233 | 0.0671 | 1
CTACCGAGGTGAACAAGGTCGTTGATTACTATTC | 1.49 | 1.66 | 0.107 | 2.37 | -0.186 | 3.16 | 1.79 | 1.8 | 0.0798 | 0.754 | 2.91 | 3.47 | 0.523 | 0.329 | 0.965 | 3.25 | 1.95 | 2.62 | -0.15 | 2.19
CAAACTAGGTCACAGAGGTCAAAGTCCGTGCGTA | 7.61 | 6.66 | 7.31 | 6.24 | 2.21 | 6.66 | 10.2 | 8.58 | 6.84 | 8.64 | 8.82 | 9.1 | 2.19 | 1.15 | 5.68 | 6.96 | 11.2 | 7.51 | 3.31 | 5.25
TCATATAGGTAAAGCTGAAAGTCGAACGATATGA | 0.358 | 0.331 | -0.286 | 0.366 | -0.268 | 0.995 | 0.806 | 1.97 | 3.45 | 2.72 | 3.57 | 2.35 | 0.591 | 1.09 | -0.748 | 0.2 | -0.49 | 0.193 | -0.464 | 0.205
TCTCGGAGGACACGACGGTCAGAGCTTTCCAGAG | 0.205 | 0.0184 | -0.415 | -0.277 | -1.16 | 0.197 | -0.0353 | 0.515 | 1.6 | 1.3 | 1.2 | 0.00965 | -1.14 | -0.952 | -0.596 | -0.328 | -0.626 | -0.317 | -0.599 | 1.91
GTACCAAGGGGAATAGGTCGTTGATGAGTAGGCG | -0.0504 | 0.00136 | -0.0435 | 0.269 | -0.418 | 1.3 | 0.915 | 1.15 | 0.0532 | 0.835 | -0.45 | 0.704 | -0.174 | -0.377 | 0.85 | 0.0913 | 0.00696 | 0.389 | 0.37 | 0.516
CGTCAAAGTTCAACTAAGGCAACGTAAAGCACGC | 6.41 | 6.09 | 3.57 | 3.9 | 1.79 | 4.93 | 4.8 | 5.53 | 1.96 | 4.18 | 0.00616 | 2 | 0.22 | -0.059 | 3.19 | 4.83 | 4.13 | 3.62 | 1.59 | 5.21
TCAGACAGCTGAAGGTAACTCAGGTACGCAGTCG | -0.16 | 1.22 | -0.677 | 0.336 | -0.931 | 0.454 | 0.398 | 1.49 | 2.91 | 2.14 | 1.6 | -0.656 | -0.951 | -0.614 | -1.05 | 0.139 | -0.874 | 0.392 | -0.741 | -0.0591
ATCTCTAGGTAAAAGTTCGGTGAATCCCGAGGAT | 0.161 | 0.141 | 0.132 | 0.00747 | 0.757 | 2.68 | 5.39 | 6.18 | 4.88 | 6.61 | 2.29 | 2.74 | 1.06 | 1.26 | 0.445 | 0.402 | 0.883 | 0.471 | 0.857 | 0.906
CAAACTAGGTCACGAAAGGTCAAAGGCGAATGAC | 7.72 | 8.23 | 7.26 | 7.15 | 2.21 | 6.78 | 10.6 | 8.54 | 7.17 | 8.65 | 8.48 | 9.08 | 4.73 | 2.51 | 5.53 | 7.28 | 2.45 | 8.15 | 3.08 | 5.86
TCTCGGAGGACACGAAAGGTCAGAGCACGACATC | 2.91 | 3.73 | 3.12 | 3.29 | 0.0344 | 3.63 | 1.64 | 2.76 | 2.25 | 2.42 | 1.29 | 1.57 | 0.69 | -0.292 | 4.15 | 4.24 | 0.7 | 4.89 | 2.34 | 4.09
CCTAGTTGGTCAGGAGGTCACAGACCGGATATGA | 4.08 | 3.46 | 1.53 | 3.38 | 0.251 | 4.41 | 3.79 | 4.28 | 1.81 | 3.37 | 1.33 | 3.88 | 0.154 | 0.248 | 3.25 | 4.28 | 1.01 | 4.9 | 1.4 | 3.79
ACTATTAGTTGAAACGAGGGCAACCGATAGGTTG | 1.41 | 0.609 | 0.126 | 0.482 | 0.184 | 1.14 | 0.901 | 0.84 | 0.292 | 0.528 | 0.662 | 1.73 | 1.09 | 0.692 | 0.274 | 2.71 | 0.569 | 1.38 | 0.873 | 1.27
GGAACGAGGGCAAGGTGATAGCAGAGTTTGATGG | 0.873 | 0.623 | -0.0759 | 0.183 | -0.496 | 1.74 | 1.76 | 1.89 | 0.199 | 1.19 | 3.43 | 3.26 | -0.452 | -0.737 | 0.922 | 0.851 | 1.06 | 0.793 | 0.23 | 2.78

— the supplement of paper PMC6555819
